Test results taken from PubChem BioAssay (NCATS).
Inconclusive results are not listed. Entries that show only a call come without a potency. The source made the active and inactive calls. Unless noted, calls follow the shape of the dose curve; as a rule, active = well fitted curve in the direction sought with a large enough effect; inconclusive = small, poorly fitted or top-dose-only effect, or another doubt; inactive = no such curve, though single readings can be large; an effect the other way counts as inactive or inconclusive.

How the values were obtained:
[1] = molecular target: Ubiquitin carboxyl-terminal hydrolase 1 (Homo sapiens) (UniProt O94782); assay: Inhibitors of USP1/UAF1: Pilot qHTS (AID 504865);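 also: rhodamine fluorescence freed from ubiquitin-rhodamine substrate followed over time; top concentration of the series differs between compounds; nearly all actives have a fitted effect of over 35% in size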
In short: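 In 50mM HEPES pH 7.8 containing 0.5mM EDTA, 1mM TCEP, 0.1 mg/ml BSA and 0.01% Tween-20, 1nM USP1/UAF1 is exposed to compound for 15 min, then Ub-Rho (150nM final) is added and fluorescence is read over time.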

[2] = molecular target: Peptidyl-prolyl cis-trans isomerase NIMA-interacting 1 (Homo sapiens) (UniProt Q13526); assay: qHTS Validation Assay to Find Inhibitors of Pin1 (AID 504536; active = well fitted inhibition curve with a large enough effect in the polarisation, with a control signal flat, not every such curve was filed as active; the % refers to the polarisation)
In short: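 Fluorescence polarization competition: compounds (titration) displace HiFluor-488-labeled Pin1-1b peptide from Pin1 (0.3 uM final) in pH 7.5 HEPES buffer with DTT, 10 min at room temperature; %Activity normalized to no-enzyme wells, curves fitted.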

[3] = molecular target: Phosphoglycerate kinase, glycosomal (Trypanosoma brucei brucei) (UniProt P07378); assay: qHTS Validation Assay to Find Inhibitors of Phosphoglycerate Kinase (AID 504547); also: potency is read from the fitted curve at half-maximal effect
In short: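 Substrate/PGK mix plus compound; reaction started with GAPDH (100nM final) to form 1,3-BPG; 60 min RT; Kinase-Glo Plus 10 min; luminescence. TEA 100mM pH 7.6, MgCl2 5mM, Tween-20 0.01%.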

[4] = molecular target: phosphoglycerate mutase (Leishmania major) (UniProt Q4Q090); assay: qHTS Validation Assay to Find Inhibitors of Phosphoglycerate Mutase (AID 504548); also: series mostly up to about 58 µM
In short: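 Lm PGAM 1.25nM final; 100 mM TEA pH 7.6, 5 mM MgCl2, 0.01% Tween-20; 45 min RT; Kinase-GloPlus, 10 min; end-point luminescence. Enzyme-free wells as negative controls.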

[5] = qHTS for Inhibitors of ATXN expression: Validation of Cytotoxic Assay (AID 588349)
In short: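 HEK293 cells were dosed with titrated compounds for 72 hr at 37 degrees C. Viability was read by CellTiter Glo luminescence, with intracellular ATP as the marker of cell survival.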

[6] = qHTS for Inhibitors of ATXN expression: Validation (AID 588378); also: series mostly up to about 57 µM; nearly all actives have a fitted effect of over 75% in size
In short: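 Compounds were pinned onto attached HEK293 cells carrying an ATXN2-firefly luciferase construct and incubated 24 hrs at 37 degrees C. Each well then received a fluorescent viability reagent followed by luciferase substrate for end-point luminescence.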

[7] = molecular target: DNA dC->dU-editing enzyme APOBEC-3G (Homo sapiens) (UniProt Q9HC16); assay: qHTS for inhibitors of Vif-A3G interactions: Validation (AID 588379)
In short: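 HeLa cells stably expressing Vif and A3G-eYFP, 700 cells/well, incubated overnight at 37 deg C, then exposed to compound overnight at 37 deg C. Inhibition of Vif-mediated degradation read as increased yellow fluorescence (Ex 488/Em 500-530) by laser-scanning cytometry.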

[8] = molecular target: Bile acid receptor (Homo sapiens) (UniProt Q96RI1); assay: qHTS assay for small molecule antagonists of farnesoid X receptor signaling (AID 588526; calls by dose curve)
In short: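 Concentration-response titrations were fitted to the Hill equation for half-maximal inhibition and maximal response, with data normalised to 50 uM chenodeoxycholic acid and DMSO control wells. Cells: FXR-UAS-bla HEK293T, dialyzed FBS.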

[9] = molecular target: Glucocorticoid receptor (Homo sapiens) (UniProt P04150); assay: qHTS assay for small molecule agonists of glucocorticoid receptor signaling (AID 588532; active = well fitted curve in the direction sought with a large enough effect in the signal ratio, with a control signal flat; the % refers to the signal ratio); details: HeLa MMTV-bla, beta-lactamase ratio, agonist, 18 h; stronger effect = higher value; percent of dexamethasone control, DMSO zero
In short: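 MMTV-bla HeLa, beta-lactamase reporter; medium with 1% charcoal/dextran-stripped FBS; cpds up to 92 uM, 18 h, 37 C; CCF4 readout 460/530 nm; Hill fit → EC50, efficacy vs 0.1 uM dexamethasone = 100%.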

[10] = molecular target: Glucocorticoid receptor (Homo sapiens) (UniProt P04150); assay: qHTS assay for small molecule antagonists of glucocorticoid receptor signaling (AID 588533; active = well fitted inhibition curve with a large enough effect in the signal ratio, with a control signal flat, not every such curve was filed as active; the % refers to the signal ratio;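 also: cells stimulated with 2 nM dexamethasone as agonist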)
In short: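 Antagonist-mode qHTS: compound titrations added to GRE-bla HeLa cells, then dexamethasone 2 nM final; 18 h, 37 C. CCF4 FRET fluorescence normalized to dexamethasone and DMSO; IC50 from Hill fit.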

[11] = molecular target: Peroxisome proliferator-activated receptor gamma (Homo sapiens) (UniProt P37231); assay: qHTS assay for small molecule agonists of peroxisome proliferator-activated receptor gamma signaling (AID 588536; active = well fitted curve in the direction sought with a large enough effect in the signal ratio, with a control signal flat, not every such curve was filed as active; the % refers to the signal ratio)
In short: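 PPAR-gamma-UAS-bla HEK293 cells in medium with 1% charcoal/dextran-treated FBS were exposed to compounds for 16 h at 37 C. Beta-lactamase activity was read with CCF4 substrate (405 nm excitation, 460/530 nm emission).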

[12] = molecular target: Peroxisome proliferator-activated receptor gamma (Homo sapiens) (UniProt P37231); assay: qHTS assay for small molecule antagonists of peroxisome proliferator-activated receptor gamma signaling (AID 588537; active = well fitted inhibition curve with a large enough effect in the signal ratio, with a control signal flat, not every such curve was filed as active; the % refers to the signal ratio;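 also: reporter cells co-stimulated with 50 nM rosiglitazone agonist during compound treatment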)
In short: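 PPAR-gamma-UAS-bla HEK293 cells (3000/well, 1% charcoal/dextran-stripped FBS) were preincubated 6-6.5 h at 37 C, given titrated compounds, then stimulated with 50 nM rosiglitazone for 16 h. Beta-lactamase activity was read with CCF4 dye; IC50 came from Hill fits.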

[13] = molecular target: Vitamin D3 receptor (Homo sapiens) (UniProt P11473); assay: qHTS assay for small molecule antagonists of vitamin D receptor signaling (AID 588541; calls by dose curve;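 also: receptor activated by calcitriol during compound treatment; series mostly up to about 77 µM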)
In short: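 VDR-UAS-bla HEK293T cells (2000/well, 2% charcoal-stripped FBS) were treated with titrated compounds plus 1-alpha,25-dihydroxyvitamin D3 (50 nM or 3 nM final) for 16 h at 37 C. CCF4 beta-lactamase fluorescence was read; Hill fits gave IC50.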

[14] = qHTS assay for small molecule agonists of retinoid X receptor alpha signaling (AID 588544); details: HEK293T RXRa-UAS-bla, beta-lactamase reporter, 18 h; 530 nm emission
[15] = qHTS assay for small molecule antagonists of peroxisome proliferator-activated receptor delta signaling (AID 588535; active = well fitted inhibition curve with a large enough effect in the signal ratio, with a control signal flat, not every such curve was filed as active; the % refers to the signal ratio;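 as to max response: cells co-treated with a PPAR-delta agonist as stimulator during compound exposure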); details: HEK293T PPARd-UAS-bla, beta-lactamase FRET ratio, 18 h; 460 nm channel
In short: (§1)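 GeneBLAzer PPAR-delta-UAS-bla HEK293T cells in medium with 2% charcoal/dextran FBS were preincubated 5 hrs at 37 C, then given compounds, incubated 18 hrs at 37 C, and read by CCF4 beta-lactamase fluorescence; IC50 from Hill fits.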

[16] = molecular target: Peroxisome proliferator-activated receptor delta (Homo sapiens) (UniProt Q03181); assay: as above
In short: as §1

[17] = molecular target: Estrogen receptor (Homo sapiens) (UniProt P03372); assay: qHTS assay for small molecule antagonists of estrogen receptor alpha signaling (AID 588513; active = well fitted curve in the direction sought with a large enough effect in the signal ratio, with a control signal flat, not every such curve was filed as active; the % refers to the signal ratio)
In short: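 Fluorescence from CCF4 substrate after 2 h at room temperature gave reporter activity; cells had been exposed to compound and 0.5nM 17-beta-estradiol for 18 h at 37 C. Hill-equation fitting yielded IC50 and maximal response.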

[18] = molecular target: Estrogen receptor (Homo sapiens) (UniProt P03372); assay: qHTS assay for small molecule agonists of estrogen receptor alpha signaling (AID 588514; calls by dose curve; also: nearly all actives have a fitted effect of over 70% in size)
In short: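 ER-alpha-UAS-bla GripTite HEK 293 cells in medium with 2% charcoal/dextran-treated FBS were treated with compound titrations at 37 C for 18 hrs; beta-lactamase reporter read by CCF4 fluorescence after 2 hrs at RT.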

[19] = molecular target: Androgen receptor (Homo sapiens) (UniProt P10275); assay: qHTS assay for small molecule agonists of androgen receptor signaling (AID 588515; active = well fitted curve in the direction sought with a large enough effect in the signal ratio, with a control signal flat; the % refers to the signal ratio); details: AR-UAS-bla HEK293, beta-lactamase ratio, agonist 16 h; stronger effect = higher value
In short: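 EC50 and efficacy came from Hill fits of titrations (up to 92 uM) normalized to 30 nM R1881 as 100% and DMSO as 0%. Compound exposure was 16 h at 37 C on AR-UAS-bla HEK293 cells, with a 405/460/530 nm CCF4 fluorescence read.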

[20] = molecular target: Androgen receptor (Homo sapiens) (UniProt P10275); assay: qHTS assay for small molecule antagonists of androgen receptor signaling (AID 588516; active = well fitted curve in the direction sought with a large enough effect in the signal ratio, with a control signal flat, not every such curve was filed as active; the % refers to the signal ratio)
In short: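 Cells were plated and incubated 5 h, compounds added in titration, then R1881 (10 nM final) as agonist. After 16 h at 37 C, CCF4 substrate was loaded for 2 h at room temperature and fluorescence measured.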

Chain of Estrogen receptor (Homo sapiens) (P03372 whole entry, looked up): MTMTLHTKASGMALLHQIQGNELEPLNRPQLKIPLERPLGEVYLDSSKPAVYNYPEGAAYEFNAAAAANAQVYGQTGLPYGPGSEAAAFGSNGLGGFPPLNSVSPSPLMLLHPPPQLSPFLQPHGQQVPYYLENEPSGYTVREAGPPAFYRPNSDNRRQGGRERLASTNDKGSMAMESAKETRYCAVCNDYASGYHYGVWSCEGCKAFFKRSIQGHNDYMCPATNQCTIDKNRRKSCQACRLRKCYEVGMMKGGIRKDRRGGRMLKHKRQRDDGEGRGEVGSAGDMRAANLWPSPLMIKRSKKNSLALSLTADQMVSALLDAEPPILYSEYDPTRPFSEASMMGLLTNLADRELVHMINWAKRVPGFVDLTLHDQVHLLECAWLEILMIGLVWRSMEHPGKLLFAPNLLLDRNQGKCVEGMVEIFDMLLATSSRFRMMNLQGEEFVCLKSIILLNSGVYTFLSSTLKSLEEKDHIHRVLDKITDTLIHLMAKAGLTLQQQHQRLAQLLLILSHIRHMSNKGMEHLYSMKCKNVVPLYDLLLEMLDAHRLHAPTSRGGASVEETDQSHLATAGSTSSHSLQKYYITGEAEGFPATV
Chain of Glucocorticoid receptor (Homo sapiens) (P04150 whole entry, looked up): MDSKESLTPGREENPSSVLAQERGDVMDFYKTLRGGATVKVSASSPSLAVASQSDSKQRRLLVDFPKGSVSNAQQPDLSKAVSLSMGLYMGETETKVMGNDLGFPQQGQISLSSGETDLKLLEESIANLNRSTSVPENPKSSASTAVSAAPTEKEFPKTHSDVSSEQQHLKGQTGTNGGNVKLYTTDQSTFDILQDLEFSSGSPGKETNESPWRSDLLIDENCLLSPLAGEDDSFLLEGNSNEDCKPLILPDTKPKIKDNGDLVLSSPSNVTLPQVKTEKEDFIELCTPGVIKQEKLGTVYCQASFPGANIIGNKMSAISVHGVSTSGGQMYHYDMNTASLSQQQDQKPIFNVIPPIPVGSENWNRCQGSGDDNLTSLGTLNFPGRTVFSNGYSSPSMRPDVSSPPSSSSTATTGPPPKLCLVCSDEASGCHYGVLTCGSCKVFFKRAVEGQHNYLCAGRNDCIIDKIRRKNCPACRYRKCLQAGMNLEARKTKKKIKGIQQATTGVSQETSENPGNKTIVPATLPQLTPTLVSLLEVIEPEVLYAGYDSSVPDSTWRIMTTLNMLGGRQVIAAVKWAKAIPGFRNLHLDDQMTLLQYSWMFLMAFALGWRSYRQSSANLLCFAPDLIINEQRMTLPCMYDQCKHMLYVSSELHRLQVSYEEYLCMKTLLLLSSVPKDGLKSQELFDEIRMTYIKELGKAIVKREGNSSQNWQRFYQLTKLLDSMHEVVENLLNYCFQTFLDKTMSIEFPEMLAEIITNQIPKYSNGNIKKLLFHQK
Chain of Ubiquitin carboxyl-terminal hydrolase 1 (Homo sapiens) (O94782 whole entry, looked up): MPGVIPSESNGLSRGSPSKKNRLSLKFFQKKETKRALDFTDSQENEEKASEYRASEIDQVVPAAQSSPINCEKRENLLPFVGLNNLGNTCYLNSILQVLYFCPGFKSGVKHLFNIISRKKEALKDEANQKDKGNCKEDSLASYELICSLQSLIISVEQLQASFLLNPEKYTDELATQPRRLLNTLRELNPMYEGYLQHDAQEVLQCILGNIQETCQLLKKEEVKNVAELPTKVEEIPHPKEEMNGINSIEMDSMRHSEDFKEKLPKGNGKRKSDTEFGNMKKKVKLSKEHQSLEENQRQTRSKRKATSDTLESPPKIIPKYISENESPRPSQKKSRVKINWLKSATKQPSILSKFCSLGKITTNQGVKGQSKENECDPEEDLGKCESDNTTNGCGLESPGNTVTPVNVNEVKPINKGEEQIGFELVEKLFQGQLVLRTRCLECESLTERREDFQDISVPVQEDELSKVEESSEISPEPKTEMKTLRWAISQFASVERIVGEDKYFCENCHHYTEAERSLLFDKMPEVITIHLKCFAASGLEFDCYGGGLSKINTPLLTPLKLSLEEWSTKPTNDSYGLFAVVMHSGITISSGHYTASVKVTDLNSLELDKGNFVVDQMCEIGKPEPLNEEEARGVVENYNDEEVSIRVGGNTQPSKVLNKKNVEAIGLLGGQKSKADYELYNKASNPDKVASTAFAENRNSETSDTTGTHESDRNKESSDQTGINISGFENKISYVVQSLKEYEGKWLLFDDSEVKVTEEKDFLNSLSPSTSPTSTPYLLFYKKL
Chain of phosphoglycerate mutase (Leishmania major) (Q4Q090 1-553): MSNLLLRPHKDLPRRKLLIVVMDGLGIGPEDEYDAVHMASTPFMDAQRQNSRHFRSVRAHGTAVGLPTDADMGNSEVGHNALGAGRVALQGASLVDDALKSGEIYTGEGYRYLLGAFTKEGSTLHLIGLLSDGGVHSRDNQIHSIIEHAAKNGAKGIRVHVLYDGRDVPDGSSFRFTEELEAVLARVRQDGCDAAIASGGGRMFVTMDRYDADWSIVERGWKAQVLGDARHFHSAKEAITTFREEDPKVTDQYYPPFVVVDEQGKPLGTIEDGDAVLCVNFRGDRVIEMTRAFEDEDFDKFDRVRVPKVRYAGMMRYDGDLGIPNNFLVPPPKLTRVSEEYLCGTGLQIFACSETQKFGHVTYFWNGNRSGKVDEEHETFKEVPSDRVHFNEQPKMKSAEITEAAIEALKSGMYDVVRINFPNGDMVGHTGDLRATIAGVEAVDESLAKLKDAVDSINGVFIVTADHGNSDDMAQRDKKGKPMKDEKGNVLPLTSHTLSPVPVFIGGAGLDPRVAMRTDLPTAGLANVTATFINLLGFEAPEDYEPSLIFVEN
Chain of Vitamin D3 receptor (Homo sapiens) (P11473 whole entry, looked up): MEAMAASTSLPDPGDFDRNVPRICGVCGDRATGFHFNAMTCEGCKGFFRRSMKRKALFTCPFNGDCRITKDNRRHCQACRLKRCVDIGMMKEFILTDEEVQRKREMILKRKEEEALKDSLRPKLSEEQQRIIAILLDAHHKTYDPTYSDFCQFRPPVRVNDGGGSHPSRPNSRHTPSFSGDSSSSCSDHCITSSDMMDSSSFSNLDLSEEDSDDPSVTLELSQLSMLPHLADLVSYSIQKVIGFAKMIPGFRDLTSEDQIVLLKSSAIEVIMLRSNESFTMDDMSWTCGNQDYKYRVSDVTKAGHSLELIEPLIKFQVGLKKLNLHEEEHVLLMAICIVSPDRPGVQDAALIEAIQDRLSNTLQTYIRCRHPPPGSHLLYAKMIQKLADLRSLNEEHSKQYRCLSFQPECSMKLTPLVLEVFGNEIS
Chain of Peptidyl-prolyl cis-trans isomerase NIMA-interacting 1 (Homo sapiens) (Q13526 whole entry, looked up): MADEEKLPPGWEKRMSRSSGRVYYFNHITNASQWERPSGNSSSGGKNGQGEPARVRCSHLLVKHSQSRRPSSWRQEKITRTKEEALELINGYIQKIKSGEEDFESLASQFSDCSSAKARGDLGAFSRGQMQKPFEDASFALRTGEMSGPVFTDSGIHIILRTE
Chain of Peroxisome proliferator-activated receptor gamma (Homo sapiens) (P37231 whole entry, looked up): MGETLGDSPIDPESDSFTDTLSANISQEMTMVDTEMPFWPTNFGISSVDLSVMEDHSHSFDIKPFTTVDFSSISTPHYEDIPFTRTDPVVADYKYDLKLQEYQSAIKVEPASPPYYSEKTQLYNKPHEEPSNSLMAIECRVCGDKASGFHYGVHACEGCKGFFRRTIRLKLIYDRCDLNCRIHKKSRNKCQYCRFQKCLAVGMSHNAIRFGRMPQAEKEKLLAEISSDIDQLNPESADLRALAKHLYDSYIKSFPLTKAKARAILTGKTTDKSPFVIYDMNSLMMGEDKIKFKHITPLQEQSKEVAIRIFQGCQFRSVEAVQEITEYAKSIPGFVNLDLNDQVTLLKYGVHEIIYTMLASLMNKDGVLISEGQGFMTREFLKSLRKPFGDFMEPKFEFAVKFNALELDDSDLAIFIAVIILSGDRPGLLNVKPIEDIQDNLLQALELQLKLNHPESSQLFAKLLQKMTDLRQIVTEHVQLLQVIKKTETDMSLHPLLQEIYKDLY
Chain of Phosphoglycerate kinase, glycosomal (Trypanosoma brucei brucei) (P07378 whole entry, looked up): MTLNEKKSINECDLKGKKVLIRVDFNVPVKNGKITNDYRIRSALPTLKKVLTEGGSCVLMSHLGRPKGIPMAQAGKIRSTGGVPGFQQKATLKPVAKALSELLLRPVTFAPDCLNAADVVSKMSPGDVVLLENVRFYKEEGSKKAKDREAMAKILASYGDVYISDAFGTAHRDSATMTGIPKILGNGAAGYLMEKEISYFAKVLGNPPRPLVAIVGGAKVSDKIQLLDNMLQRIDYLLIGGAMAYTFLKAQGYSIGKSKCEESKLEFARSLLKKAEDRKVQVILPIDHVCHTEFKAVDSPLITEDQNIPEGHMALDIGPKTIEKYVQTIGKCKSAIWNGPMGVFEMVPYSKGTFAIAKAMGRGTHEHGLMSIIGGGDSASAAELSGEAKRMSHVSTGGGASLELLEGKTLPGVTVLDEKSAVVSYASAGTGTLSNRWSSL
Chain of Bile acid receptor (Homo sapiens) (Q96RI1 whole entry, looked up): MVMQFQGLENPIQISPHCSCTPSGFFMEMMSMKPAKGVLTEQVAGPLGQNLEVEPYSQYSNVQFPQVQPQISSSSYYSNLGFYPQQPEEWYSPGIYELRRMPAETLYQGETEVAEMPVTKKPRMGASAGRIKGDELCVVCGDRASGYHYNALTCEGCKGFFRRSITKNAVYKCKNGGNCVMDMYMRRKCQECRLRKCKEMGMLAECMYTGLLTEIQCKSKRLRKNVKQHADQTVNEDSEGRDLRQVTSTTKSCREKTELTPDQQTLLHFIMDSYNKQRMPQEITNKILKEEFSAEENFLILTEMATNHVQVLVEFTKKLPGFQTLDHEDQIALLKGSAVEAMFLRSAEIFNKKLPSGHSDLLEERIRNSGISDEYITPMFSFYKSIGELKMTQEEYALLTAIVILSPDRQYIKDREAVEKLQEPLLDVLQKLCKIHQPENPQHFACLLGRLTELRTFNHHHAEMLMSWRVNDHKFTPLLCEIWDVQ

## CNC1CCCN(c2c(F)cc3c(=O)c(C(=O)O)cn(C4CC4)c3c2OC)C1 (stereo not drawn)
[1]
  Potency: inactive

## CCN1CCCC1CNC(=O)c1cc(S(N)(=O)=O)ccc1OC (stereo not drawn)
[2]
  outcome: inactive
[3]
  Potency: inactive
[4]
  outcome: inactive
[1]
  Potency: inactive
[5]
  Potency: inactive
[6]
  Potency: inactive
[7]
  outcome: inactive

## N[C@@H](Cc1ccc(O)c(O)c1)C(=O)O
[3]
  Potency: 9.53 µM (active)
[4]
  outcome: inactive
[1]
  Potency: inactive
[5]
  Potency: inactive
[6]
  Potency: inactive
[8]
  outcome: inactive
[9]
  activation: -2.15% (inactive)
[10]
  outcome: inactive
[11]
  outcome: inactive
[12]
  Potency: inactive
[13]
  outcome: inactive
[14]
  max response: -21.2%

## CC1=C(C(=O)O)N2C(=O)[C@@H](NC(=O)C(N)c3ccccc3)[C@H]2SC1 (stereo partly drawn)
[3]
  Potency: inactive
[4]
  outcome: inactive
[1]
  Potency: inactive
[5]
  Potency: inactive
[6]
  Potency: inactive

## Nc1nc(N)c2nc(CNc3ccc(C(=O)NC(CCC(=O)O)C(=O)O)cc3)cnc2n1 (stereo not drawn)
[4]
  outcome: inactive
[5]
  Potency: inactive
[6]
  Potency: inactive
[9]
  activation: 7.7% (inactive)
[10]
  outcome: inactive
[15]
  max response: 44.5%
[16]
  outcome: inactive
[13]
  outcome: inactive

## CCOC(=O)[C@H](CCc1ccccc1)N[C@H]1CS[C@H](c2cccs2)CN(CC(=O)O)C1=O
[1]
  Potency: inactive

## CCn1cc(C(=O)O)c(=O)c2cc(F)c(N3CCNCC3)nc21
[1]
  Potency: inactive

## NC(=O)c1cccc(N)c1
[2]
  outcome: inactive
[3]
  Potency: inactive
[4]
  outcome: inactive
[1]
  Potency: inactive
[5]
  Potency: inactive
[6]
  Potency: inactive
[7]
  outcome: inactive

## CC1CC2C3CCC4=CC(=O)C=C[C@]4(C)[C@@]3(F)[C@@H](O)C[C@]2(C)[C@@]1(O)C(=O)CO (stereo partly drawn)
[2]
  outcome: inactive
[3]
  Potency: inactive
[4]
  outcome: inactive
[1]
  Potency: inactive
[5]
  Potency: inactive
[6]
  Potency: inactive

## NNC(=O)c1ccncc1
[1]
  Potency: inactive
[17]
  Potency: inactive
[18]
  outcome: inactive
[9]
  activation: -1.09% (inactive)
[10]
  outcome: inactive
[15]
  max response: 0.593%
[16]
  outcome: inactive
[11]
  outcome: inactive
[12]
  Potency: inactive
[13]
  outcome: inactive
[14]
  max response: 1.41%

## Cc1nnc(NS(=O)(=O)c2ccc(N)cc2)s1
[1]
  Potency: inactive
[17]
  Potency: inactive
[18]
  outcome: inactive
[19]
  activation: -1.65% (inactive)
[20]
  outcome: inactive
[11]
  outcome: inactive
[13]
  outcome: inactive
[14]
  max response: -10.5%

## Cc1cc(NS(=O)(=O)c2ccc(N)cc2)no1
[8]
  outcome: inactive
[9]
  activation: 9.43% (inactive)
[10]
  outcome: inactive
[11]
  outcome: inactive
[13]
  outcome: inactive
[14]
  max response: 12.4%
